SMILES strings stand for the structures. About 83,000 compounds went through this panel and 20% of them were active in at least one assay; those are over-represented in the sample as a whole.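 Cells were grown in 96-well plates and exposed to the test compound at a single concentration for 48 hours; results are reported as percent growth, with values below 10 considered active.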 Active and inactive are the calls of the source.

This assay relates to SR leukemia. Put plainly: NCI-60 one-dose screen, 48 h (100 = growth as untreated, 0 = no growth, -100 = all killed). The conditions noted are these: 10 µM unless noted.
As to `CCCc1n(Cc2ccc3ccccc3c2)cc[n+]1Cc1ccc2ccccc2c1`, the growth is -38.1% (active).

In the case of `CC(=O)OCC(=O)[C@@]1(O)CC[C@H]2[C@@H]3CCC4=CC(=O)CC[C@]4(C)[C@@]3(F)[C@@H](O)C[C@@]21C`, the growth was 99.8% (inactive).

Consider `COC(=O)[C@H](Cc1cnc[nH]1)NC(=O)[C@@H](NC(=O)Nc1cc(C(F)(F)F)cc(C(F)(F)F)c1)C(C)C`, for which the growth is -37% [100 µM] (active).

As for `COc1ccccc1-n1c(-c2ccc(O)cc2C)cn2c3c(=O)[nH]c(=O)n(C)c3nc12`, the growth was 90.8% (inactive).

Consider `Nc1nc(Nc2ccccc2SSc2ccccc2Nc2nc(N)nc(-c3cccc(Cl)c3)n2)nc(-c2cccc(Cl)c2)n1`, for which the growth is 39.3% (inactive).

Regarding `COc1ccc2c(c1)C(=Nc1cc(OC)c(OC)c(OC)c1)C(=O)N2`, the growth was 75.4% (inactive).

With `CC1C(=O)NC2=Nc3ccccc3C(=O)NN21` (stereo not given), the growth is 91.3% (inactive).

Regarding `CC1c2ccccc2-c2ccccc2N1C` (stereo not given), the growth was 96.3% (inactive).

Consider `CCC(C)C1NC(=O)C(CCNCS(=O)(=O)O)NC(=O)C(NC(=O)C(CCNCS(=O)(=O)O)NC(=O)C(NC(=O)C(CCNCS(=O)(=O)O)NC(=O)CCCCC(C)C)C(C)O)CCNC(=O)C(C(C)O)NC(=O)C(CCNCS(=O)(=O)O)NC(=O)C(CCNCS(=O)(=O)O)NC(=O)C(C(C)CC)NC1=O` (stereo not given), for which the growth is 16.4% (inactive).

Regarding `O=C(N/N=C/c1ccc(Cl)cc1Cl)c1ccccc1Nc1cccc(C(F)(F)F)c1`, the growth was 56.3% (inactive).

In the case of `COc1cnc2c(c1)C(=O)c1c-2n(CCCN2CCNCC2)c(=O)c2cc(F)ccc12`, the growth is -13.1% (active).

With `O=C(/C=C/c1cccc(Nc2ccnc3cc(Cl)ccc23)c1)c1ccc(Cl)cc1`, the growth is -9.97% (active).

Consider `Nc1c(C(=O)Nc2cccc(Cl)c2)sc2nc3c(cc12)C(O)CCC3` (stereo not given), for which the growth was 8.19% (active).

With `Nc1nc(Nc2ccccc2SSc2ccccc2Nc2nc(N)nc(C(Cl)(Cl)Cl)n2)nc(C(Cl)(Cl)Cl)n1`, the growth was 14.8% (inactive).

Take `Cc1ccc(/C=C(/C#N)n2nnc3ncccc32)cc1`: the growth is 15.2% (inactive).

As for `O=C1C=CC(=O)N1c1ccccn1`, the growth was 79.4% (inactive).

`c1ccc(COc2ccc(Nc3ncnc4c3cnn4-c3ccccc3)cc2)cc1`: the growth is 91.9% (inactive).

`CN1C(=O)C(C2=NN(C=O)C(c3ccc(F)cc3)C2)C(=O)N(C)C1=O` (stereo not given): the growth is 101% (inactive).

In the case of `COc1ccc(C(=O)/C=C/c2cccc(Nc3ccnc4cc(Cl)ccc34)c2)cc1`, the growth was 0.362% (active).

For the molecule `Cc1n(Cc2ccc3ccccc3c2)cc[n+]1Cc1ccc2ccccc2c1`, the growth is -3.72% (active).

Regarding `O=C(/C=C/c1ccc(C(F)(F)F)cc1)c1ccc(Nc2nc(NCCO)nc(NCCO)n2)cc1`, the growth is -2.01% (active).

As to `O[N+]1=CC=CCC1=S.On1ccccc1=S.[Zn]`, the growth is -4.29% (active).

For the molecule `Cn1c(=O)c2[nH]c(=S)n(Cc3ccccc3)c2n(C)c1=O`, the growth is 91.4% (inactive).

For `COc1cc(/C=C/C(=O)c2c(C)n([O-])c3ccc(Cl)cc3[n+]2=O)cc(OC)c1OC`, the growth is 11.8% (inactive).

For `COc1ccc(Oc2ccccc2NC(=O)CNC(=O)c2cccc3ccccc23)cc1`, the growth was 23.7% [5 µM] (inactive).

`CN[C@@H]1C(OC2[C@H](O[C@H]3[C@H](O)[C@@H](O)[C@H](N=C(N)N)[C@@H](O)[C@@H]3N=C(N)N)OC(C)[C@]2(O)CO)OC(CO)C(O)C1O` (stereo not given in full): the growth was 102% (inactive).

Turning to `CNc1nc(NC2CCCC2)nc(Sc2ccc(OC)cc2)n1`, the growth was -0.593% [100 µM] (active).

Regarding `COc1ccc(OC)c(CCn2cncc2-c2c[nH]c3cc(Br)ccc23)c1`, the growth is 13.6% (inactive).

Turning to `COc1cnc2c(c1)C(=O)c1c-2n(CCCN2CCCC2)c(=O)c2cc(F)ccc12`, the growth was -9.13% (active).

Consider `COc1cc(C2=NN(C=O)C(c3cccc(Nc4ccnc5cc(Cl)ccc45)c3)C2)cc(OC)c1OC` (stereo not given), for which the growth is 9.32% (active).

On to `N#Cc1c(-c2ccccc2)cc(-c2ccccc2)n(CCCCC(=O)O)c1=O`, for which the growth is 65.1% (inactive).

`CCOC(=O)/C=C1/SC(=Nc2ccc(C#N)cc2)N(Cc2ccco2)C1=O`: the growth was 0.973% (active).

On to `O=C(NCCNC(=O)Oc1cccc2ccccc12)Oc1cccc2ccccc12`, for which the growth was 97.8% (inactive).

For `Oc1ccc(/C=N/Nc2nc3ccccc3s2)c(O)c1`, the growth was 6.63% (active).

Turning to `C=C1CC[C@@H]2[C@](C)(COC(C)=O)[C@H](OC(C)=O)CC[C@@]2(C)[C@@H]1CC(NCc1ccccc1)C1=CCOC1=O` (stereo not given in full), the growth was 20.9% (inactive).

As to `Nc1nc(SCc2cccnc2)c2ncn(C3OC(CO)C(O)C3O)c2n1` (stereo not given), the growth is 118% (inactive).

For the molecule `COc1ccc(C2=NN(C=O)C(c3cccc(Nc4ccnc5cc(Cl)ccc45)c3)C2)cc1` (stereo not given), the growth was 12.6% (inactive).

Turning to `O=CN1N=C(c2ccc(Nc3ccnc4cc(Cl)ccc34)cc2)CC1c1ccc(Cl)cc1` (stereo not given), the growth was -23.3% (active).

As to `Cc1sc2nc(N3CCCCC3)[nH]c(=O)c2c1C`, the growth was 97% (inactive).

Consider `Cc1ccc(N/N=C(/C(=O)c2ccc(Cl)cc2)c2nc(C)cc(=O)[nH]2)cc1`, for which the growth is 84.4% (inactive).
